The record followed here is publication PMC7862700, “An all-to-all approach to the identification of sequence-specific readers for epigenetic DNA modifications on cytosine”.

What all share (assay): DAPPL (digital affinity profiling via proximity ligation, sequencing); 10 mM Tris-HCl pH 7.5, 50 mM NaCl, 1 mM DTT, 4% glycerol, room temperature, 30 min; GST-TFs on glutathione beads, 16-mer random dsDNA library, 0.1% formaldehyde crosslink after washing; high values mean tight binding
Common to all, as to settings: protein: recombinant; tags: N-terminal GST; dsDNA, one strand shown

One test deals with T1, SPIC (Homo sapiens, UniProt Q8N5J4 1-248).
T1 sequence: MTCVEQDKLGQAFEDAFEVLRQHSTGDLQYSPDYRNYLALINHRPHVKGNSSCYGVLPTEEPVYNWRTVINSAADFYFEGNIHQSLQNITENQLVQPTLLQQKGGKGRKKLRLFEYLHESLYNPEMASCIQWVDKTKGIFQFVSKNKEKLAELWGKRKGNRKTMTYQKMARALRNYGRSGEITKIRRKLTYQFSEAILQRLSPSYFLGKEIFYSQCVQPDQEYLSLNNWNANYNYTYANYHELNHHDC
An outline of the steps:
(§1)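 Binding signal is defined as a hexamer's read frequency for one factor over its frequency for the tag-only sample. To obtain reads, GST-fused human transcription factors were expressed in yeast, captured on glutathione beads, barcoded with DNA and pooled with that sample. Pools met 200 nmole of a 16-mer random double-stranded DNA library in Tris/NaCl/DTT/glycerol buffer for 30 min at room temperature before washing, 0.1% formaldehyde crosslinking, proximity ligation (BsaI/T4 ligase, 1 h, 37 °C), PCR and Illumina NextSeq500 sequencing.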

The target of another test is T2, ETV7 (Homo sapiens, UniProt Q9Y603 1-341).
T2 sequence: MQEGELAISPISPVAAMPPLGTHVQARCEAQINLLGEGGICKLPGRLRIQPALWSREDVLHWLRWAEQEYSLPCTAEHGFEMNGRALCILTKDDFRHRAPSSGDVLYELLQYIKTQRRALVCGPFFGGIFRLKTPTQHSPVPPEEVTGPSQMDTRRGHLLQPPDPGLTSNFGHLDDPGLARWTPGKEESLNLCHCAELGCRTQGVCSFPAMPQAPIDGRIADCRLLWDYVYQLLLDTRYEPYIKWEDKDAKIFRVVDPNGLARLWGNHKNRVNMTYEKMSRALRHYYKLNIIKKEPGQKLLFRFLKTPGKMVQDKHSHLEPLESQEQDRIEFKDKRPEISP
An outline of the steps:
as §1

The target of a further test is T3, FEV (Homo sapiens, UniProt Q99581 1-238).
T3 sequence: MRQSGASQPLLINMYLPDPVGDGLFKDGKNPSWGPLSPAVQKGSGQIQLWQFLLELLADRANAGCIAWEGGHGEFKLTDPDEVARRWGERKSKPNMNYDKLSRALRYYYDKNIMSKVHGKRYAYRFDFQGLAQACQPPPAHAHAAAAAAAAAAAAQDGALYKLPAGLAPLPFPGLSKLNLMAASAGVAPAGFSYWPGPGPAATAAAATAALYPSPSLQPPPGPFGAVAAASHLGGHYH
An outline of the steps: as §1

Another test addresses T4, ERF (Homo sapiens, UniProt P50548 1-548).
T4 sequence: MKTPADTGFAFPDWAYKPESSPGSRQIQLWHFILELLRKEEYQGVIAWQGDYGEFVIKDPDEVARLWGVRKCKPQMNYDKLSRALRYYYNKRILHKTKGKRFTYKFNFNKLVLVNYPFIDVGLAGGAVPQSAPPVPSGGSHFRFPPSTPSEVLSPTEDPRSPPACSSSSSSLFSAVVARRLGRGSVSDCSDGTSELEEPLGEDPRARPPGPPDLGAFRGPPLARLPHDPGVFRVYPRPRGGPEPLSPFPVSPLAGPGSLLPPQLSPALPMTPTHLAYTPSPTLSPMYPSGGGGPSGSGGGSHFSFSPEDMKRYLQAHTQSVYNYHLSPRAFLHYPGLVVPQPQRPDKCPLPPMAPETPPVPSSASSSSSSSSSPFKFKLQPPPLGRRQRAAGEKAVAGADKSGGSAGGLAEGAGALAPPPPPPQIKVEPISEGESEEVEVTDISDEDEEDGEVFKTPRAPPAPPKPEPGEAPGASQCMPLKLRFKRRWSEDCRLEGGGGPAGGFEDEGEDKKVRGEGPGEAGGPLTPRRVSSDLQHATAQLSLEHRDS
An outline of the steps:
as §1

A further test has as its target T5, ETV3L (Homo sapiens, UniProt Q6ZN32 1-361).
T5 sequence: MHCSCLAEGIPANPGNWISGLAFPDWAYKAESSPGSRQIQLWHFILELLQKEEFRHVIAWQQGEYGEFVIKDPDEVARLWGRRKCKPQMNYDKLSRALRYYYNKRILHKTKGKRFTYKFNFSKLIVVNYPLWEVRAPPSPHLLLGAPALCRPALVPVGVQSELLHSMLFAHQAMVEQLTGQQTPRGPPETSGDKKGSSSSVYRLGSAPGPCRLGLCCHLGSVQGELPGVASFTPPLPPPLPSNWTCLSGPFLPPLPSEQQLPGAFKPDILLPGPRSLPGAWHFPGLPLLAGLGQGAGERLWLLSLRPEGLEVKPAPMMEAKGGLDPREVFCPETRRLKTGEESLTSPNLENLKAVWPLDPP
In a few lines: as §1

A further test addresses T6, SPDEF (Homo sapiens, UniProt O95238 1-335).
T6 sequence: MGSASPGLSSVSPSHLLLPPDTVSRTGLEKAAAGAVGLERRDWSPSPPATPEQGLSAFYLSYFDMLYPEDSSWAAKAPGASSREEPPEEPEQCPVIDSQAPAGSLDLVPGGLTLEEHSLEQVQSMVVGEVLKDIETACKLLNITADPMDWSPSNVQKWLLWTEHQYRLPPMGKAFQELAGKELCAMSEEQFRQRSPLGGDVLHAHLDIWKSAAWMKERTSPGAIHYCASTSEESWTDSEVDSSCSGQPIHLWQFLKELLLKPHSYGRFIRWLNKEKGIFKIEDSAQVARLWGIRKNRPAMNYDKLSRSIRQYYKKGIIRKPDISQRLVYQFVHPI
In a few lines: as §1

Another test addresses T7, ETV3 (Homo sapiens, UniProt P41162-2 1-143).
T7 sequence: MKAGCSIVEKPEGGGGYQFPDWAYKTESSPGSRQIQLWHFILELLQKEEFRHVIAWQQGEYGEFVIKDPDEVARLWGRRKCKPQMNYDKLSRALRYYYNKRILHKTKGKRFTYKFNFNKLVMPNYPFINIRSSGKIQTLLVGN
An outline of the steps: as §1

The next test concerns the target ETV6 (Homo sapiens, UniProt P41212 1-452). An outline of the steps:
as §1

A further test concerns the target T8, ERG (Homo sapiens, UniProt P11308 1-479).
T8 sequence: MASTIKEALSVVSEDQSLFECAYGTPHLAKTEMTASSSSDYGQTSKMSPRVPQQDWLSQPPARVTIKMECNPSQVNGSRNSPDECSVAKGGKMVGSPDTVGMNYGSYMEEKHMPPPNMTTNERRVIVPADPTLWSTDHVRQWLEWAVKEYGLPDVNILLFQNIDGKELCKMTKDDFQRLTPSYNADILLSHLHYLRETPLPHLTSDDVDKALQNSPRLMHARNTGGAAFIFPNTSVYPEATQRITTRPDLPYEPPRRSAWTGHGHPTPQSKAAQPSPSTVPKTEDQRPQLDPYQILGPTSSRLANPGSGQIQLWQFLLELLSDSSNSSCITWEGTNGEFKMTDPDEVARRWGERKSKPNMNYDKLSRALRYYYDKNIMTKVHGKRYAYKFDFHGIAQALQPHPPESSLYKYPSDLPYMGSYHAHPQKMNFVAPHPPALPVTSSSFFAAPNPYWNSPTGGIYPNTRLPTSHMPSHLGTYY
An outline of the steps: as §1

The target of another test is T9, EHF (Homo sapiens, UniProt Q9NZC4 1-300).
T9 sequence: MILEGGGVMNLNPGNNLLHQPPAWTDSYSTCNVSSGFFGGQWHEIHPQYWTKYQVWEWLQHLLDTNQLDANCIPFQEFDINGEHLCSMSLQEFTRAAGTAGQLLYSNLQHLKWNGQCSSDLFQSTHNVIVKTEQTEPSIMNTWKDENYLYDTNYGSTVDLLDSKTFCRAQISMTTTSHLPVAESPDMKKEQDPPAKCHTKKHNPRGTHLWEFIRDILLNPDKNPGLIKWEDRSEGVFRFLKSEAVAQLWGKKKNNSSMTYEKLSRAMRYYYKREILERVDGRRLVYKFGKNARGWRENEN
An outline of the steps:
as §1

The next test addresses SPI1 (Homo sapiens, UniProt P17947 1-270). In a few lines:
as §1

In a further test the target is SPIB (Homo sapiens, UniProt Q01892 1-262). An outline of the steps:
as §1

A further test deals with T10, ELF3 (Homo sapiens, UniProt P78545 1-371).
T10 sequence: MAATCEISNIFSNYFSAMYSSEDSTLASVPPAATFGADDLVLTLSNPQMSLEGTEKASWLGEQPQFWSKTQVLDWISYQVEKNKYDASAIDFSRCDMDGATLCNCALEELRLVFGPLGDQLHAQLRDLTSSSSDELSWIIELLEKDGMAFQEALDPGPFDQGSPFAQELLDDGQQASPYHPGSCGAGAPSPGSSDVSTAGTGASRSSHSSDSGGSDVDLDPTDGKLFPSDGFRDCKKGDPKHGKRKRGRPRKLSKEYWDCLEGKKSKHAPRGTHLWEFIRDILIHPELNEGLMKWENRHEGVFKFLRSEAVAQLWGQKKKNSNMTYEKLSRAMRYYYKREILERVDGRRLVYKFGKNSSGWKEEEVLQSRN
An outline of the steps:
as §1

In a further test the target is T11, ELF5 (Homo sapiens, UniProt Q9UKW6-2 1-255).
T11 sequence: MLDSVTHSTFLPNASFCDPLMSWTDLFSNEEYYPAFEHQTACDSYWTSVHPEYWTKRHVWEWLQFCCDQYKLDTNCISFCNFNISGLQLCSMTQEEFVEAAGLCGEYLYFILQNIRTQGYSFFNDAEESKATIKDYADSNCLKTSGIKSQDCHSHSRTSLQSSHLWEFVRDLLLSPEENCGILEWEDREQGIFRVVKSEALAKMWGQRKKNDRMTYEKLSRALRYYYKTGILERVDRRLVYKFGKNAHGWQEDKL
In a few lines:
as §1

ETV6, sequence (P41212 whole entry): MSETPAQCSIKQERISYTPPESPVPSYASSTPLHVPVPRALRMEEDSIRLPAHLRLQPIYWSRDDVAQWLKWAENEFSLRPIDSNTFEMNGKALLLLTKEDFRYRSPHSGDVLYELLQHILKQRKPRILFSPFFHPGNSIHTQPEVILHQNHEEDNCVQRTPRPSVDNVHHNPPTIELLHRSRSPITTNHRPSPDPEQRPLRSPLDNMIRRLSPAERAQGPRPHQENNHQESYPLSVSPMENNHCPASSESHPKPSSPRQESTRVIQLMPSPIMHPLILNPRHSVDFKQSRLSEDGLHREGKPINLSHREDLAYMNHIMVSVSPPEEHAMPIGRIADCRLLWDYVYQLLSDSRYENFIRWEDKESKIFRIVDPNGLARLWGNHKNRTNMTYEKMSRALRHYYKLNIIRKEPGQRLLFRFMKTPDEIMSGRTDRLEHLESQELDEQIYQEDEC
SPIB, sequence (Q01892 whole entry): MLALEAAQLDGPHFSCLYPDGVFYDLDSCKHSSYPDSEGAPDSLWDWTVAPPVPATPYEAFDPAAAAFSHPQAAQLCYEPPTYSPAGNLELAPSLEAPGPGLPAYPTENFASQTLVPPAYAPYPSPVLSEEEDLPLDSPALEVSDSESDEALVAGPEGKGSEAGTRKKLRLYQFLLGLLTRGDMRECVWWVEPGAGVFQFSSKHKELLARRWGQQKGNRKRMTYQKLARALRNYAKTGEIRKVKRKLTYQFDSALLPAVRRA

In the case of GTAGTA, the binding signal with SPIC is 1 fold enrichment (6-mer frequency, TF over GST control); in the test with ETV7 it was 1.01 fold enrichment (6-mer frequency, TF over GST control).
As for GCGACA, the binding signal in the test with FEV is 1.02 fold enrichment (6-mer frequency, TF over GST control); in the test with SPIC, 1.03 fold enrichment (6-mer frequency, TF over GST control); in the test with ERF, 1.04 fold enrichment (6-mer frequency, TF over GST control); with ETV3L, 1.04 fold enrichment (6-mer frequency, TF over GST control); with SPDEF, 1 fold enrichment (6-mer frequency, TF over GST control); with ETV7, 1.05 fold enrichment (6-mer frequency, TF over GST control). Also, the binding signal with ETV3 is 1.01 fold enrichment (6-mer frequency, TF over GST control); in the test with ETV6, 1.04 fold enrichment (6-mer frequency, TF over GST control).
For AGGGAA, the binding signal with ERG is 1.02 fold enrichment (6-mer frequency, TF over GST control); with EHF, 1.04 fold enrichment (6-mer frequency, TF over GST control); with SPI1 it was 1.39 fold enrichment (6-mer frequency, TF over GST control); in the test with SPIB it was 1 fold enrichment (6-mer frequency, TF over GST control); with SPIC, 1.01 fold enrichment (6-mer frequency, TF over GST control); with ELF3 it was 1.01 fold enrichment (6-mer frequency, TF over GST control). In addition, the binding signal with ETV7 is 1.06 fold enrichment (6-mer frequency, TF over GST control); with ELF5, 1.24 fold enrichment (6-mer frequency, TF over GST control); with ETV6, 1.03 fold enrichment (6-mer frequency, TF over GST control).
